# Test results: PubChem BioAssay (EPA / NIEHS)
# A structure can be active in one record and inactive in another. Active and inactive are the calls of the source. Rule for the calls: active = hit-call score of the fitted dose curve at least 0.9, where 1 is the maximum; inactive = score below 0.9.
# Read-out: Nuclear factor erythroid 2-related factor 2 (Homo sapiens) (UniProt Q16236)
# Experiment: LTEA_HepaRG_NFE2L2: Life Technologies and Expression Analysis (LTEA) Assay for Nuclear factor erythroid 2-related factor 2 (NFE2L2) Transcription Factor using HepaRG (AID 2283527);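 for outcome: TaqMan qRT-PCR transcript level normalised to ACTB GAPDH and POLR2A housekeeping genes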
# Settings: mRNA level, 48 h; actives raise or lower the signal
# Method: LTEA_HepaRG is a cell based, multiplexed-readout assay that uses HepaRG, a human liver cell line, with measurements taken at 48 hours after chemical dosing on a 96-well plate.LTEA_HepaRG_NFE2L2 is one of 102 assay component(s) measured in the LTEA HepaRG cell culture assay. It is a marker of Inflammation/injury.Data from the assay component LTEA_HepaRG_NFE2L2 was analyzed into 1 endpoint. This assay endpoint, LTEA_HepaRG_NFE2L2, was analyzed with bidirectional fitting relative to DMSO as the negative control and baseline of activity. Using a type of inducible reporter, measures of mRNA induction for gain or loss-of-signal activity can be used to understand regulation of transcription factor activity. To generalize the intended target to other relatable targets, this assay endpoint is annotated to the dna binding intended target family, where the subfamily is basic leucine zipper.
# A total of 1060 chemcials from the ToxCast library were tested in eight-point concentration-response experiments. Cell culture and cytotoxicity assays were conducted at Thermo Fisher Scientific's Custom Services facility (Madison, WI). A single lot of human HepaRG cells (Thermo Fisher Scientific, Frederick, MD) was used for the cell culture experiments. 96-well format collagen type I coated plates of human HepaRG cells were prepared using established methods. Briefly, cryopreserved HepaRG cells were thawed, plated at a density of approximately 100,000 cells/well in HepaRG Thaw, Plate, and General Purpose media (HPRG770, Thermo Fisher Scientific), and incubated for 48 hours. 0.5% DMSO was selected as vehicle control to balance the requisite need of DMSO in HepaRG cultures to maintain differentiation (for example, baseline metabolism, proportions of hepatocytes vs. cholangiocytes), while enabling further hepatic receptor pathway activation (for example, PXR and CAR) in response to chemical exposure. 48 hours after plating, the culture medium was replaced with HepaRG Serum-Free Incudtion Media. Cells were exposed to each test chemical in duplicate and maintained in CO2 incubators for another 48 hours. Chemical plates were thawed to room temperature and 200x concentrations of treatment groups were prepared. 8-point conentration-reponse curves were made with the highest exposure at 100 uM, followed by half-log dilutions, all in 0.5% DMSO. Each test plate contained variouse controls, induction positive controls (1mM phenobarbital), cytotoxicity positive controls ([…] aflatoxin B1), vehicle controls (0.5% DMSO), and total lysis controls (0.5% DMSO). Cell morphology images were taken using an Essen IncuCyte FLR automated microscope, with six 96-well plates imaged in about 24 minutes. Images were captured and exported and JPEG files. Spent culture media was transfered to black-well plates for the LDH assay, and remaining media was sorted at -80 C for later use. Cells were treated with RLT buffer and frozen until shipped for gene expression analysis. Total RNA was isolated from the cell suspension in 75 uL of Buffer RLT (Qiagen, Germantown, MD 20874) by Quintiles/Expression Analysis (Durham, NC) using a custom isolation procedure. Total RNA from each plate well was transferred to a preamplification plate. Fluidigm's 96.96 Dynamic ArrayTM (Fluidigm, Amsterdam, the Netherlands) technology was used for gene expression analyses by quantitative reverse transcription polymerase chain reaction (qRT-PCR, performed by Quintiles/Expression Analysis, Durham, NC)89. Standard TaqManTM Assays (Applied Biosystems/ThermoFisher Scientific, Foster City, CA) were used to assess the expression of 93 genes selected based on their selectivity and sensitivity to important hepatic receptors known to be modulated by environmental chemicals; importance in human hepatocyte functionality; and hepatotoxicity. […]
# Sequence of Nuclear factor erythroid 2-related factor 2 (Homo sapiens) (Q16236 whole entry, looked up): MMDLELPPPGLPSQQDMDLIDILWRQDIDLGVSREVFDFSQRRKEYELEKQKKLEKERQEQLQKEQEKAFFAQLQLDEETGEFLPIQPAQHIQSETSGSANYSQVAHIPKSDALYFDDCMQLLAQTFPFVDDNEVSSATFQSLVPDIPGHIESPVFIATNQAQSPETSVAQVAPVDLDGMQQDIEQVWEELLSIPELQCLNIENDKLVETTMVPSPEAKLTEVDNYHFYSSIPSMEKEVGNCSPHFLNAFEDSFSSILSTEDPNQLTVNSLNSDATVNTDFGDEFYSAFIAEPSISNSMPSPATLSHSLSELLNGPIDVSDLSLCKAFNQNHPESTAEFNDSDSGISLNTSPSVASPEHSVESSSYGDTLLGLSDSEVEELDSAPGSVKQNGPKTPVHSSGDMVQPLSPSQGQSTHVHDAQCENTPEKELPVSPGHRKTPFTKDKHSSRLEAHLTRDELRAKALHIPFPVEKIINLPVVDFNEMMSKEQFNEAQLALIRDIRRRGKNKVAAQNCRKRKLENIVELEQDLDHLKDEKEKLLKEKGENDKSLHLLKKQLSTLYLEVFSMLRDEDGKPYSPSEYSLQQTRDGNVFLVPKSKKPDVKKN
Structure (SMILES),outcome,AC50
Oc1cccc2cccnc12,inactive,
CCC(=O)C(CC(C)N(C)C)(c1ccccc1)c1ccccc1 (configuration not stated),inactive,
Cn1sc(Cl)cc1=O,inactive,
CC(C)(C)c1cc(O)ccc1O,inactive,
CCOP(=S)(OCC)Oc1nc(Cl)c(Cl)cc1Cl,inactive,
COc1cc(-c2ccc(N)c(OC)c2)ccc1N,inactive,50 µM (active)
O=[N+]([O-])c1ccc(O)c([N+](=O)[O-])c1,,12.7 µM (active)
O=C(O)C(Cl)(Cl)Cl,inactive,
C=CC(=O)OCCCCCC(C)C,inactive,
ClCC(Cl)CCl,inactive,
CC(C)(OO)c1ccccc1,inactive,
CC(=O)[O][Hg][c]1ccccc1,,23.4 µM (active)
CCOP(=S)(OCC)SCSP(=S)(OCC)OCC,inactive,
Cc1ccccc1N,inactive,
CCN1CCC2(CC1)COc1cc3c(cc12)N(C(=O)c1ccc(-c2ccc(-c4nnc(C)o4)cc2C)cc1)CC3,inactive,
CCCCCCCCc1ccc(O)cc1,inactive,

Structure (SMILES),outcome,AC50
C[C@@H]1C[C@@H]([C@H](O)CC2CC(=O)NC(=O)C2)C(=O)[C@@H](C)C1,,30.3 µM (active)
O=C(Nc1ccc2[nH]ccc2c1)c1cc2cc(F)ccc2n1Cc1cccc(F)c1,,47.1 µM (active)
CCC(C)(C)c1ccc(O)c(C(C)(C)CC)c1,inactive,
CC(C)(C)CC(C)(C)c1ccc(O)cc1,inactive,
CN(C)N=O,inactive,
CC12CC1(C)C(=O)N(c1cc(Cl)cc(Cl)c1)C2=O (configuration not stated),inactive,
O=C(O)C(F)(F)C(F)(F)C(F)(F)C(F)(F)C(F)(F)C(F)(F)C(F)(F)C(F)(F)C(F)(F)C(F)(F)F,inactive,
O=C1C2(Cl)C3(Cl)C4(Cl)C(Cl)(Cl)C5(Cl)C3(Cl)C1(Cl)C5(Cl)C24Cl (configuration not stated),,92.1 µM (active)
O=C(O)C(F)(F)C(F)(F)C(F)(F)C(F)(F)C(F)(F)C(F)(F)F,inactive,
C=C(C)C(=O)[O][Sn]([CH2]CCC)([CH2]CCC)[CH2]CCC,,61.3 µM (active)
O=c1[nH]c(=O)[nH]c(=O)[nH]1,inactive,
C[C@]12CCC(=O)C[C@@H]1CC[C@@H]1[C@@H]2CC[C@]2(C)[C@@H](O)CC[C@@H]12,inactive,
ClC1(Cl)C2(Cl)C3(Cl)C4(Cl)C(Cl)(Cl)C5(Cl)C3(Cl)C1(Cl)C5(Cl)C24Cl (configuration not stated),inactive,
NC(=O)O,inactive,
CC(C)(c1ccccc1)c1ccc(O)c(C(C)(C)c2ccccc2)c1,,50 µM (active)
